Laboratory results reported in the GenesisPotency data set.
Hit rate of the full screen: of about 1,300 compounds, about 55 (4%) were called active.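 How the source made its calls: active means fitted EC50 between 10 nM and 100 µM, Hill slope size 0.5 to 2, real signal loss, low interference; inactive means the rest.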 A selection follows. Results with a measured potency or affinity are listed apart.

Target: Ras-related C3 botulinum toxin substrate 1, Mus musculus (UniProt P63001)
Test: activated Rac1 mutant nucleotide-binding inhibitors – biochemical, multiplex, GST-Rac1 beads, Bodipy-FL-GTP, flow cytometry, dose response (AID 1339)

Row | Structure (SMILES) | outcome
1 | COC(=O)c1cccc(NC(=O)c2nn(C)c(=O)c3ccccc23)c1 | inactive
2 | Cc1ccc(C)c(N(CC(N)=O)S(C)(=O)=O)c1 | inactive
3 | Cc1nc2ccc(NC(=O)COc3ccccc3)cc2s1 | inactive
4 | CCOC(=O)Cn1c(=O)c2c(nc(N3CCCCC3)n2C)n(C)c1=O | inactive
5 | Cc1cccc(CNc2nc(C)ccc2C(=O)O)c1 | inactive
6 | O=C(O)c1ccc(CNCc2ccc(F)cc2)s1 | inactive
7 | CCc1ccccc1NCc1sc(C(=O)O)cc1C | inactive
8 | Cc1cc(C(F)F)n2nc(C(=O)Nc3ccc(S(=O)(=O)N4CCCCCC4)cc3)nc2n1 | inactive
9 | CCC(=O)c1ccc(OCC(=O)O)c(OC)c1 | inactive
10 | O=C(CNC(=O)c1ccco1)OCN1C(=O)c2ccccc2C1=O | inactive
11 | COc1ccc(CCNC(=O)C2CCCN2C(=O)NC2CCCCC2)cc1OC (stereo not given) | inactive
12 | CC(C)(C)NC(=O)CSc1nccn1Cc1ccccc1 | inactive
13 | CCCCNC(=O)c1cc([N+](=O)[O-])[nH]n1 | inactive
14 | Nc1nc(CN2CCN(c3ccccc3F)CC2)nc(N2CCCc3ccccc32)n1 | inactive
15 | CCn1c2ccccc2c2nc3cc(C(=O)O)ccc3nc21 | inactive
16 | COc1cccc(OCc2c(C)cccc2C)c1C(=O)O | inactive
17 | COc1cccc(NC(=O)NCCCN2CCN(c3ccc(F)cc3)CC2)c1 | inactive
18 | Cc1nn(-c2ccc(F)cc2)c(Cl)c1/C=C(\CCC(=O)O)c1nc2ccccc2s1 | inactive
19 | Cn1c(=O)cc(N2CCOCC2)[nH]c1=O | inactive
20 | Cc1cc2nc3c(=O)n(C4CCCCC4)c(=O)[nH]c3nc2cc1N | inactive
21 | CNC(=O)C(C)NS(=O)(=O)c1ccc(F)cc1 (stereo not given) | inactive
22 | NC(=O)COC(=O)c1cccc2c1-c1ccccc1C2=O | inactive
23 | O=C(O)c1cc([N+](=O)[O-])ccc1NCc1ccccc1Cl | inactive
24 | COc1cc(-c2cc(=O)c3c(O)cc(O)cc3o2)ccc1O | inactive
25 | O=C(Cc1ccc(Nc2nc(=S)[nH]c3ccccc23)cc1)NC1CCCCC1 | inactive
26 | Cc1cc(C(F)(F)F)c(C#N)c(SCC(=O)Nc2nc3ccccc3s2)n1 | inactive
27 | O=C(CSc1n[nH]c(=O)[nH]c1=O)N/N=C/c1ccccc1 | inactive

Row | Structure (SMILES) | outcome
28 | O=C1CN=C(c2ccccc2)c2cc(Br)ccc2N1Cc1cc(=O)n2ccccc2n1 | inactive
29 | CC(C)[C@H](NC(=O)c1ccccc1)C(=O)OCC(=O)NCCc1ccc(F)cc1 | inactive
30 | O=C(NCc1cccs1)c1cccn2c(=O)c3sccc3nc12 | inactive
31 | Cc1cc(C)cc(C(=O)N(NC(=O)Nc2ccc(Cl)cc2)C(C)(C)C)c1 | inactive
32 | Cn1c(NC(=S)Nc2ccccc2)nc2ccccc21 | inactive
33 | O=C(Nc1cccc(-c2ccc3nncn3n2)c1)c1ccco1 | inactive
34 | CC(C)CCNC(=O)Cc1ccc(Nc2nc(=S)[nH]c3ccccc23)cc1 | inactive
35 | CCOc1c2ccc(C(=O)N[C@H](C)C3CCCCC3)cc2nn1CCOC | inactive
36 | CS(=O)(=O)N1N=C(c2ccccc2)CC1c1ccc2c(c1)OCO2 (stereo not given) | inactive
37 | Cc1ccc(-c2cn3cccc(C)c3n2)cc1 | inactive
38 | CN1CCN(c2ccccc2NC(=O)c2ccc(-c3cccc([N+](=O)[O-])c3)o2)CC1 | inactive
39 | O=C(O)C1CCCN1C(=O)OCc1ccccc1 (stereo not given) | inactive
40 | COc1ccc([N+](=O)[O-])cc1NC(=S)NC(NC(=O)Cc1ccc(OC)c(OC)c1)C(Cl)(Cl)Cl (stereo not given) | inactive
41 | Cc1ccc(-c2ccc(/C=C(\C#N)C(=O)Nc3cc(C)nn3-c3ccccc3)o2)cc1 | inactive
42 | Cc1cccc2cc(CN(Cc3cccs3)C(c3nnnn3C3CCCC3)C(C)C)c(=O)[nH]c12 (stereo not given) | inactive
43 | Cc1cccc(OCCSc2nc3ccccc3n2CC(=O)O)c1C | inactive
44 | CC(C)(C)c1ccc(OCCSc2nc3ccccc3n2CC(=O)O)cc1 | inactive
45 | COc1ccc(OC)c(/C=N/NC(=O)c2ccc(Cn3cc([N+](=O)[O-])cn3)o2)c1 | inactive
46 | O=C(Nc1nc(-c2ccc(S(=O)(=O)N3CCCC3)cc2)cs1)c1cccs1 | inactive
47 | Nc1cccc(S(=O)(=O)c2cccc(N)c2)c1 | inactive
48 | Cc1ccc(/C=C(\CCC(=O)O)c2nc3ccccc3s2)cc1[N+](=O)[O-] | inactive
49 | Cc1c(NC(=O)CCN2C(=O)c3ccccc3C2=O)c(=O)n(-c2ccccc2)n1C | inactive
50 | C=C(C)COc1ccc(-c2n[nH]c(C)c2-c2ccc(Br)cc2)c(O)c1 | inactive
51 | CCc1ccc(OCc2ccc(C(=O)O)o2)cc1 | inactive
52 | COc1ccc(N/C=C/c2nc(SC)nnc2C)cc1 | inactive
53 | CCC(OC(=O)c1cc2sccc2n1C)C(=O)NCc1ccco1 (stereo not given) | inactive
54 | Br.COc1cc(NS(=O)(=O)c2ccc(Nc3nc(-c4ccccc4)cs3)cc2)nc(OC)n1 | inactive

Row | Structure (SMILES) | outcome
55 | COc1ccc(-c2nn3c(-c4ccccn4)nnc3s2)cc1OC | inactive
56 | COc1ccccc1-n1cc([C@@H]2C[C@H]3CN(c4ccccc4)C(=O)[C@]34CCCN24)cn1 | inactive
57 | CC(=O)OC(C(=O)NC1CCCCC1)c1ccc(Cl)cc1 (stereo not given) | inactive
58 | COc1ccc(-c2nnc(S/C(=C/c3ccc(Cl)cc3)C(=O)O)o2)cc1 | inactive
59 | CC(C)C(=O)N1CCN(c2ccccc2NC(=O)c2cccc(Cl)c2)CC1 | inactive
60 | Cc1nc2ncccn2c1-c1csc(Nc2ccccc2)n1 | inactive
61 | Cc1cccc(CNc2ncccc2C(=O)O)c1 | inactive
62 | C=CCc1ccc(OCc2ccc(C(=O)O)o2)c(OC)c1 | inactive
63 | COC(=O)c1ccc(COc2ccccc2/C=N/Nc2cccc(C(=O)O)c2)cc1 | inactive
64 | Cc1ccc(-n2c(SCc3cc(=O)n4ccsc4n3)nnc2-c2cccnc2)c(C)c1 | inactive
65 | COc1cccc(OCc2ccccc2Br)c1C(=O)O | inactive
66 | CCc1nnc(NC(=O)CSc2nnc(CNc3ccc(F)cc3)n2C2CCCCC2)s1 | inactive
67 | CN(C)CCN(C(=O)c1ccc(N2C(=O)CCC2=O)cc1)c1nc2cc3c(cc2s1)OCO3.Cl | inactive
68 | Cc1cc(C)n2nc(C(=O)Nc3ccc(S(=O)(=O)N4CCCC4)cc3)nc2n1 | inactive
69 | COc1ccc(/C=N/n2c(N)c(S(=O)(=O)c3cccs3)c3nc4ccccc4nc32)cc1OC | inactive
70 | O=C(Oc1cccc(O)c1)C1CCCCC1 | inactive
71 | COc1cc(NC(=O)c2cccs2)c(OC)cc1NC(=O)CCC(=O)Nc1cccc2ncccc12.Cl | inactive
72 | CC1(C)Cc2c(sc(NC(=O)c3ccc(Br)o3)c2C#N)CO1 | inactive
73 | C=CCNc1nc(=S)[nH]c2cc(OC)c(OC)cc12 | inactive
74 | O=C(COC(=O)/C=C/c1cccs1)Nc1ccc2ccccc2c1 | inactive
75 | Cc1nc(NC(=O)/C=C/c2ccc(Cl)cc2Cl)sc1C(=O)N(C)C | inactive
76 | O=C(C1CCCO1)N1CCN(C(=S)Nc2ccccc2C(F)(F)F)CC1 (stereo not given) | inactive
77 | COc1ccc(CC(=O)Nc2ccc(C(=O)Nc3nccs3)cc2)cc1OC | inactive
78 | CS(=O)(=O)c1ccc(C(=O)OCc2nnc(-c3ccccc3)o2)cc1[N+](=O)[O-] | inactive
79 | N#CC(c1ccc(Cl)nn1)c1ccc(Cl)cc1Cl (stereo not given) | inactive
80 | Cc1cc(C)c2sc(N(CCN(C)C)C(=O)c3cc(Cl)sc3Cl)nc2c1.Cl | inactive
